Most compounds without a hit are left out; they make up all but 15% or so of the library.
TDP1 cell noCPT – qHTS for Inhibitors of human tyrosyl-DNA phosphodiesterase 1 (TDP1): qHTS in cells in absence of CPT; DT40 Tdp1-/- hTDP1 cells, no CPT, ATP luminescence, 48 h; Potency, µM (doses to about 46.2 µM), actives largely listed as inhibitors; 420,000 tested, 15% active; further: nearly all actives have a fitted effect of over 55% in size
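Cells were dispensed at 400 per well, compounds added by pin tool, plates incubated ≥48 hr at 37 °C, then CellTiter-Glo added for 30 min at room temperature before luminescence reading. Line: DT40 Tdp1-/- complemented with hTDP1; camptothecin omitted.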
RORgamma inh – blocks mouse ROR gamma transcriptional activity | Potency, µM (series often up to 53.6 µM), usual class: inhibitors | P51450 | Drosophila S2 Gal4-RORgamma UAS-luciferase reporter, 20 h | AID 2551 | 310,000 tested, 5.4% active; further: nearly all actives have a fitted effect of over 60% in size
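Luminescence from a UAS-regulated Photinus luciferase reporter in stably transfected Drosophila Schneider cells is measured; decreased signal marks ROR gamma inhibition. Fusion expression is induced by 700 uM copper sulfate for 20 hr.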
ALOX12 inh – inhibitors of human 12S-lipoxygenase ALOX12; purified 12hLO, xylenol orange hydroperoxide absorbance; Potency, µM (series often up to 108 µM), most hits filed as inhibitors; 580,000 tested, 1.1% active
Target sequence (P18054 whole entry, looked up): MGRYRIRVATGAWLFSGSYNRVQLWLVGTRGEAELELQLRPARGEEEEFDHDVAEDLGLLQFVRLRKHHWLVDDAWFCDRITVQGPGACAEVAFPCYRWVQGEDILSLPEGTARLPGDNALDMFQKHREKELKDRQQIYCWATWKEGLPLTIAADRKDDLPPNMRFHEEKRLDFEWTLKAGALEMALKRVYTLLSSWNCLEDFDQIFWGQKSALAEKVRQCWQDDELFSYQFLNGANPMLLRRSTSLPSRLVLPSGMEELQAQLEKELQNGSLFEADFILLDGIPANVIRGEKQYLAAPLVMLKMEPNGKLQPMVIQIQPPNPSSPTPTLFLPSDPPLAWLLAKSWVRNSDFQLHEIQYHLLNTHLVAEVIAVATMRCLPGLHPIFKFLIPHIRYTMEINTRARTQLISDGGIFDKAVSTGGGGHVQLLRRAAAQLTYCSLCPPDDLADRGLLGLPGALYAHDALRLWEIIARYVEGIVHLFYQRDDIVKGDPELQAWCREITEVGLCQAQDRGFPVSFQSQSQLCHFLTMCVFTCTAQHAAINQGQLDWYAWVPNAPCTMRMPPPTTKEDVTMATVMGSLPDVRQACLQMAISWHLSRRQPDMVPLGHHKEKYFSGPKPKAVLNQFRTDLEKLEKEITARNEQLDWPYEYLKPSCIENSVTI
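Hydroperoxide product was detected by ferrous iron/xylenol orange as the 573 to 405 nm absorbance ratio. Arachidonic acid at 40 uM (final) was turned over for 30 min at room temperature by 150 nM human 12hLO, pH 7.0 Hepes buffer, after 15 min compound preincubation.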
ELG1 repair inh – ELG1-dependent DNA repair inhibition; HEK293T ELG1-luciferase reporter, luminescence, 16 h; DNA damage induced by 5-fluorouridine; Potency, µM (series often up to 46.1 µM), actives largely listed as inhibitors; 330,000 tested, 2.3% active; AID 504467; further: nearly all actives have a fitted effect of over 55% in size
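DMSO vehicle served as the neutral condition. Each well held 2,000 cells given 5-fluorouridine plus compound; after 16 hr at 37 °C/5% CO2, ONE-Glo was added and luciferase measured 30 min later.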
Gal4-VP16 FLuc – Gal4-VP16 reporter inhibition counter-screen; AID 2546; 310,000 tested, 3.5% active; Potency, µM (series often up to 53.6 µM), actives largely listed as inhibitors; Drosophila S2 Gal4-VP16 UAS-luciferase, luminescence, 20 h;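 further: Gal4-VP16 expression switched on by copper sulfate through the metallothionein promoter; nearly all actives have a fitted effect of over 50% in size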
DT40 TDP1 CPT – DT40-hTDP1 cell growth loss with CPT | chicken DT40 Tdp1-/-;hTDP1 cells + 20 nM CPT, ATP luminescence, 48 h | Potency, µM (top dose mostly 46.2 µM), hits mostly inhibitors | 420,000 tested, 12% active | AID 686979; further: nearly all actives have a fitted effect of over 55% in size
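Chicken DT40 Tdp1-/- cells complemented with human TDP1, 400 cells/well, exposed to compounds plus 20 nM camptothecin for at least 48 h at 37 C; viability read as ATP content by CellTiter-Glo luminescence.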
Hits are given with their value; ! = not confirmed by another sample. The call rests on the fitted dose curve; in most records, active means well fitted curve in the direction sought with a large enough effect; inconclusive means small, poorly fitted or top-dose-only effect, or another doubt; inactive means no such curve, though single readings can be large; an effect the other way counts as inactive or inconclusive.

Results for CCc1cc2c(N3CCCCC3)ncnc2s1 ?
TDP1 cell noCPT: inconclusive; RORgamma inh: inconclusive; ALOX12 inh: 28µM; ELG1 repair inh: inconclusive; Gal4-VP16 FLuc: 35µM; DT40 TDP1 CPT: inconclusive

Results for COc1ccc(COc2ccc3c(C)cc(=O)oc3c2)cc1 ?
TDP1 cell noCPT: inconclusive; RORgamma inh: inactive; ALOX12 inh: inactive; ELG1 repair inh: inconclusive; Gal4-VP16 FLuc: inactive; DT40 TDP1 CPT: inconclusive

What do the screens show for `COc1cc(-c2cc(OC)c3c(C)oc(C)c3c(=O)c2)ccc1OC(=O)c1cccc(C)c1`?
TDP1 cell noCPT: 13µM; ALOX12 inh: inconclusive; DT40 TDP1 CPT: 23µM

What do the screens show for `O=C(Nc1ccc2c(c1)CCC2)N1CCC2(CC1)OCCO2`?
ALOX12 inh: inactive

How did O=C(O)c1c2c(nc3ccc(S(=O)(=O)N4CCC(C(=O)NCc5ccc(Cl)cc5)CC4)cc13)CCCC2 do in these assays?
TDP1 cell noCPT: inactive; RORgamma inh: inactive; ALOX12 inh: 25µM; ELG1 repair inh: inactive; Gal4-VP16 FLuc: inactive; DT40 TDP1 CPT: inactive

What do the screens show for `N#Cc1c(-c2ccccc2)cc(-c2ccccc2)nc1Br`?
TDP1 cell noCPT: inconclusive; RORgamma inh: inactive; ALOX12 inh: inactive; ELG1 repair inh: inactive; Gal4-VP16 FLuc: inactive; DT40 TDP1 CPT: inconclusive

What do the screens show for `COc1ccc(Cn2c(C(C)C)nc3sc4ccccc4c(=O)c3c2=O)cc1`?
TDP1 cell noCPT: 12µM; RORgamma inh: inactive; ALOX12 inh: inactive; ELG1 repair inh: inactive; Gal4-VP16 FLuc: inactive; DT40 TDP1 CPT: inconclusive

How did NC(=O)CSc1n[nH]c2nc3c(c(=O)n12)C1(CCCCC1)Cc1ccccc1-3 do in these assays?
ALOX12 inh: inactive

Results for O=C(NCc1ccco1)c1ccc(CS(=O)c2ccccc2Cl)o1 (configuration not stated) ?
TDP1 cell noCPT: inactive; ALOX12 inh: inactive; DT40 TDP1 CPT: inactive

What do the screens show for `CCN1C(=S)N[C@@H](CCc2ccccc2)C(C(=O)OC)=C1C`?
TDP1 cell noCPT: inconclusive; RORgamma inh: 4.47µM!; ALOX12 inh: inconclusive; ELG1 repair inh: inactive; Gal4-VP16 FLuc: inconclusive; DT40 TDP1 CPT: inconclusive

How did O=S(=O)(Nc1ccc(-c2cn3ccsc3n2)cc1)c1ccccc1 do in these assays?
ALOX12 inh: 35µM

What do the screens show for `[N-]=[N+]=NC[C@H](Cc1ccccc1)N1CC[C@@H](NC(=O)OCc2ccccc2)CCC1=O`?
TDP1 cell noCPT: 16µM; RORgamma inh: inactive; ALOX12 inh: inactive; ELG1 repair inh: inconclusive; Gal4-VP16 FLuc: inactive; DT40 TDP1 CPT: inconclusive

What do the screens show for `COc1ccc(Nc2nc3ccccc3n3nnnc23)cc1`?
TDP1 cell noCPT: inconclusive; RORgamma inh: inactive; ALOX12 inh: inactive; ELG1 repair inh: inactive; Gal4-VP16 FLuc: inactive; DT40 TDP1 CPT: inactive

What do the screens show for `CC1(C(=O)Nc2ccc3c(c2)OCO3)Cc2c(-c3cccc(C(F)(F)F)c3)ccnc2O1` (configuration not stated)?
TDP1 cell noCPT: 3.7µM; ALOX12 inh: inactive; DT40 TDP1 CPT: 4.1µM

What do the screens show for `O=C(NN1CCOCC1)c1ccn(COc2cccc(Cl)c2Cl)n1`?
ALOX12 inh: inactive

Results for COc1ccc(C2CC(c3ccc(OC)cc3)n3nc(NC(=O)c4ccco4)nc3N2)cc1 (configuration not stated) ?
TDP1 cell noCPT: inactive; RORgamma inh: 6.3µM; ALOX12 inh: inactive; ELG1 repair inh: inactive; Gal4-VP16 FLuc: 16µM; DT40 TDP1 CPT: inactive

What do the screens show for `COc1ccc(C)cc1NC(=O)c1cc(S(=O)(=O)N2CCc3ccccc32)cn1C`?
ALOX12 inh: inactive

What do the screens show for `Cc1cc(C)c2oc(-c3cc(NC(=O)c4cccnc4)cc(C)c3O)nc2c1`?
ALOX12 inh: inactive

Results for CSc1ccccc1C(=O)Nc1ccc(F)cc1F ?
ALOX12 inh: inactive

Results for CC1CC(C)CN(c2oc(-c3ccccc3F)nc2C#N)C1 (configuration not stated) ?
TDP1 cell noCPT: inconclusive; RORgamma inh: inactive; ALOX12 inh: inactive; ELG1 repair inh: inconclusive; Gal4-VP16 FLuc: inactive; DT40 TDP1 CPT: inconclusive

How did O=c1ccc(=O)n(-c2ccccc2)[nH]1 do in these assays?
TDP1 cell noCPT: inconclusive; RORgamma inh: inactive; ALOX12 inh: inactive; ELG1 repair inh: inactive; Gal4-VP16 FLuc: inactive; DT40 TDP1 CPT: 16.4µM

What do the screens show for `CCCCCCCCN1C(=O)[C@H](CC(=O)NCc2cccc(C(F)(F)F)c2)C[C@@]2(C(=O)OCC)CCC=C12`?
TDP1 cell noCPT: 13µM; ALOX12 inh: inconclusive; DT40 TDP1 CPT: inconclusive

What do the screens show for `Cc1ccc(S(=O)(=O)NC(=O)Nc2ccc(OC(F)F)cc2)cc1`?
TDP1 cell noCPT: inactive; RORgamma inh: inactive; ALOX12 inh: inactive; ELG1 repair inh: inactive; Gal4-VP16 FLuc: inactive; DT40 TDP1 CPT: inactive

What do the screens show for `CCCCCNC(=O)C(c1ccc(-c2ccccc2)cc1)n1c(=O)c(-c2cc3ccccc3[nH]2)nc2ccccc21` (configuration not stated)?
TDP1 cell noCPT: inactive; ALOX12 inh: inactive; DT40 TDP1 CPT: inactive

What do the screens show for `Cn1ccnc1CN1C[C@@H]2C[C@H]1C(=O)N(Cc1ccccn1)c1ccccc1O2`?
ALOX12 inh: inactive

Results for Cc1sc2nc(CSCC(=O)Nc3ccccc3C#N)[nH]c(=O)c2c1C ?
TDP1 cell noCPT: 16µM; RORgamma inh: inactive; ALOX12 inh: inactive; ELG1 repair inh: inconclusive; Gal4-VP16 FLuc: inactive; DT40 TDP1 CPT: inconclusive

What do the screens show for `Cc1nn(C)cc1CN(C)CC1(O)CCCN(Cc2cccc(F)c2F)C1=O` (configuration not stated)?
ALOX12 inh: inactive

How did OC(CN1C2=NCCN2c2ccccc21)c1ccc(Br)cc1 (configuration not stated) do in these assays?
TDP1 cell noCPT: 20.6µM; RORgamma inh: inactive; ALOX12 inh: inactive; ELG1 repair inh: inconclusive; Gal4-VP16 FLuc: inactive; DT40 TDP1 CPT: inconclusive

How did COC(=O)c1cc(=O)n(CCc2ccc(OC)c(OC)c2)c(=Nc2ccc(F)c(Cl)c2)s1 do in these assays?
TDP1 cell noCPT: inconclusive; RORgamma inh: 18µM; ALOX12 inh: inactive; ELG1 repair inh: 15µM; Gal4-VP16 FLuc: inconclusive; DT40 TDP1 CPT: inconclusive

How did COc1ccc2cc(C)c3nnc(SCC(=O)Nc4nc(-c5ccccc5)cs4)n3c2c1 do in these assays?
TDP1 cell noCPT: 4.61µM; RORgamma inh: inactive; ALOX12 inh: inactive; ELG1 repair inh: inactive; Gal4-VP16 FLuc: inactive; DT40 TDP1 CPT: inconclusive

Assay outcomes as filed in PubChem BioAssay.
